Measurements from PubChem BioAssay (Tox21).
A number with no mark means an inactive call. Calls of active or inactive are those of the source. The call rests on the fitted dose curve.

Test: G protein-coupled receptor (GPCR) small molecule agonists, calcium flux assay: HEK293 wild type cell line counter screen (AID 1920065)
Conditions: HEK293 WT calcium flux, fluorescence, agonist mode; series mostly up to 57.6 µM
Description: U.S. Tox21 Program National Center for Advancing Translational Sciences [NCATS] Division of Preclinical Innovation [DPI] U.S. Environmental Protection Agency [EPA] National Institutes of Environmental Health Sciences [NIEHS] National Toxicology Program [NTP] U.S. Food and Drug Administration [FDA] Assay overview: The increased intracellular calcium release that occurred upon G protein-coupled receptor (GPCR) activation led to the frequent use of calcium flux assays to detect GPCR activation. For the purpose of studying and screening compounds that may activate GPCR, receptor-overexpressing models were typically generated using Hek293 wild-type (WT) cells. In order to eliminate the compounds that may have induced calcium release for non-specific activation, a counter-assay utilizing calcium flux on Hek293 WT cells was performed. The data were formulated in order to serve as a control for any calcium flux detection utilizing Hek293 cells with either GPCR overexpression or gene modification. The procurement of Hek293 WT cells from ATCC. Fluorescence intensity can be utilized to determine the activation of the compound in a calcium flux assay. As a counter control, this cell line was utilized to screen the Tox21 10K compound library.
Assay Protocol Summary: Hek293 cells were dispensed at 1500cells/4uL/well in 1536-well black wall/clear bottom plates using a multidrop dispenser. After the assay plates were incubated at a 37 C/5% CO2 incubator for 18 hours, 4 uL of Calcium Dye Solution was added to each well. The plates were incubated at 37 C for 1 hour. For agonist mode, 23 nL of compounds dissolved in DMSO, positive control (ATP) or DMSO only was transferred to the assay plate by a pin tool station. The fluorescence intensity in the plates was measured using FDSS 7000EX kinetic plate reader with a filter set of Ex/Em=480/540 for 3 min at 1 sec intervals. Each test compound was measured at 15 concentrations and in triplicates.
On the % scale 0 is the no-effect control and ±100 the full control effect.

Compound	outcome	activation
CC1OCCC1=O (stereo not given)	inactive	
Nc1ccc(Oc2cccc(Oc3ccc(N)cc3)c2)cc1	inactive	
COc1ncnc(NS(=O)(=O)c2ccc(N)cc2)c1OC	inactive	
CCc1cc(Cl)c(OC)c(C(=O)NC[C@@H]2CCCN2CC)c1O	inactive	
CCOC(=O)CC#N	inactive	
O=[N+]([O-])c1ccc(/C=N\O)o1	inactive	
CCCCCCCCCCOC(C)=O	inactive	
CCC(C)(C)C(=O)O	inactive	
NC(CO)C(=O)NNCc1ccc(O)c(O)c1O (stereo not given)	inactive	
C/C(=C\C(C)CC(C)CC(C)C)C1CC(=O)OC1=O (stereo not given)	inactive	
C=CC(=O)OCC[N+](C)(C)C	inactive	
O=[N+]([O-])c1c(Cl)cc(Cl)cc1Cl	inactive	
CCCCNS(=O)(=O)c1ccc(C)cc1	inactive	
C[C@@H]1CN(c2c(F)c(N)c3c(=O)c(C(=O)O)cn(C4CC4)c3c2F)C[C@H](C)N1		-0.768% [at 11.8 µM]
Cc1ccsc1/C=C/C1=NCCCN1C	inactive	
Nc1c(N=Nc2ccc(-c3ccc(N=Nc4cc(S(=O)(=O)O)c5ccccc5c4N)cc3)cc2)cc(S(=O)(=O)O)c2ccccc12	inactive	
O=C(Nc1ccc([N+](=O)[O-])cc1)Nc1ccc([N+](=O)[O-])cc1	inactive	
C=C/C(C)=C/C/C=C(\C)CCC=C(C)C	inactive	
O=C(CCN1CCN2CCCC2C1)N1c2ccccc2Sc2ccc(Cl)cc21 (stereo not given)		0.367% [at 11.8 µM]
O=c1[nH]ncc2ccccc12	inactive	

Compound	outcome	activation
CN(C)CCN(Cc1ccc(Cl)cc1)c1ccccn1	inactive	
Cc1scc2c1N(C(=O)CN1CCN(C)CC1)c1ccccc1NC2=O	inactive	
CCOC(=O)C(C)O (stereo not given)	inactive	
OC[C@@H](O)C(O)[C@@H](O)CO (stereo not given in full)	inactive	
O=C(OCC1CO1)C1CCCCC1C(=O)OCC1CO1 (stereo not given)	inactive	
O=C1OCc2ccccc21	inactive	
CCCCCC(=O)OCC	inactive	
CCCCCCCCCCCCCCN(C)C		-0.129% [at 11.8 µM]
CCCCCCCCCC(=O)OCC	inactive	
N=C1N=C(N)c2ccccc21	inactive	
CCO[Si](C)(CCCOCC1CO1)OCC (stereo not given)	inactive	
NC(Cc1ccc(Cl)cc1)C(=O)O (stereo not given)		1.18% [at 0.217 µM]
Cc1cc(O)ccc1N	inactive	
BrCCCCCBr	inactive	
CCCCC(CC)COC(=O)CC#N (stereo not given)	inactive	
Cc1cccc2nccnc12	inactive	
CC(=O)OCC[N+](C)(C)C	inactive	
CCCCCCCCCOC(=O)c1ccc(O)cc1	inactive	
COCCOCCOCCOC	inactive	
CCCCCCCCCCCC(=O)Cl	inactive	
